The source of these data is PubChem BioAssay AID1347414 (National Center for Advancing Translational Sciences (NCATS), 2020).

Records with an inconclusive call do not appear. Active and inactive are the calls of the source. Calls follow the shape of the dose curve; as a rule, active = well fitted inhibition curve with a large enough effect; inconclusive = small, poorly fitted or top-dose-only effect; inactive = no such curve, though single readings can be large or run the other way.
% is scaled to controls: 0 for no effect and ±100 for the full control effect; potency is read from the fitted curve at half-maximal effect.

A short description of this assay: qHTS to identify inhibitors of the type 1 interferon - major histocompatibility complex class I in skeletal muscle: Secondary screen by immunofluorescence. Also: nearly all actives have a fitted effect of over 70% in size.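 As to activity change, negative = inhibition: digitonin at 100 µM served as the cytotoxic control.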 As to conditions: C25cl48 myoblasts, IFN-b induced HLA-ABC immunofluorescence, 24 h; series mostly up to 49.8 µM; activity change, negative = inhibition: at the top concentration. The gist of the method:
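HLA-ABC immunofluorescence, with nuclear and cell-body stains, was quantified by laser scanning cytometry. Read-out followed 24 h of IFN-beta (4.0 ng/ml) stimulation of C25cl48 human myoblasts with compounds titrated 1:3 over 11 points from 50 uM, with ruxolitinib as inhibitor control.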
On the technique in general: Quantitative high-throughput screening tests each substance at several concentrations.
Consider `C[C@H](NC(=O)/C(C#N)=C/c1cccc(Br)n1)c1ccccc1`, for which the Potency was 20.5 µM (active).

`CCC(=C/[C@H](C)C/C=C/C(C)=C/[C@@H](C)C(=O)[C@@H](C)[C@H](O)[C@@H](C)C/C(C)=C/C(=O)O)/C=C/[C@@H]1OC(=O)C=C[C@@H]1C`: the “activity change, negative = inhibition” value is -89.2% (inactive).

`CC[C@@]1(O)C(=O)OCc2c1cc1n(c2=O)Cc2cc3cc(O)ccc3nc2-1`: the Potency is 1.62 µM (active).
